From PubChem BioAssay (Tox21)
Values joined by “and” are separate entries in the source; they are usually repeats but may differ in a detail not shown here. Identical values can stand only once. Records with an inconclusive call do not appear. Where a structure was tested more than once in an assay, its records may differ in their call. Active and inactive are the calls of the source. Unless noted, the call rests on the fitted dose curve; in most records, active means well fitted curve in the direction sought with a large enough effect in the repeat runs; inconclusive means weak or mixed curves; inactive means no such curve, though single readings can be large; an effect the other way counts as inactive or inconclusive.

How the values were obtained:
[1] = qHTS assay to identify small molecule agonists of the vitamin D receptor (VDR) signaling pathway - cell viability counter screen (AID 743224); further: series mostly up to about 63 µM; nearly all actives have a fitted effect of over 50% in size
How it was run: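 VDR-bla cell line, quantitative HTS format; 16 h compound incubation (37C, 5% CO2); ATP-based CellTiter-Glo luminescence measured in the reporter assay wells.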

[2] = qHTS assay to identify small molecule antagonists of the vitamin D receptor (VDR) signaling pathway - cell viability counter screen (AID 743225); further: nearly all actives have a fitted effect of over 50% in size
How it was run: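 Parallel cytotoxicity test: VDR-UAS-bla HEK 293T, 3 nM (final) 1-alpha,25-dihydroxyvitamin D3 with test compound, 16 h, 37C. Endpoint is CellTiter-Glo luminescence in the same wells.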

[3] = qHTS assay to identify small molecule agonists of the NFkB signaling pathway (AID 1159509; active means well fitted curve in the direction sought with a large enough effect in the signal ratio in the repeat runs, not every such curve was filed as active; the % refers to the signal ratio; further: series mostly up to about 61 µM)
How it was run: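 After overnight attachment, reporter cells received test compounds, DMSO or positive controls and were incubated 5 hr at 37 C. FRET substrate was then added for 1.5 hr at room temperature before dual-emission fluorescence reading.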

[4] = qHTS assay to identify small molecule agonists of the NFkB signaling pathway - cell viability counter screen (AID 1159515; calls by dose curve; further: series mostly up to about 61 µM; nearly all actives have a fitted effect of over 55% in size)
How it was run: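 Viability in NFkB-bla ME-180 cells was measured by CellTiter-Glo luminescence, 30 min room temperature, in wells already treated 5 hr with compounds and read for reporter FRET.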

[5] = qHTS assay to identify small molecule agonists of the endoplasmic reticulum stress response signaling pathway (AID 1159516; active means well fitted activation curve with a large enough effect in the signal ratio in the repeat runs, not every such curve was filed as active; the % refers to the signal ratio)
How it was run: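 ER stress element reporter (bla) in HeLa. 1,500 cells/well, overnight attachment; 5 hr compound; 2 hr RT substrate; dual-emission fluorescence.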

[6] = qHTS assay to identify small molecule agonists of the endoplasmic reticulum stress response signaling pathway - cell viability counter screen (AID 1159517; calls by dose curve;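 further: HeLa cells carrying an ER stress response element beta-lactamase reporter; series mostly up to about 61 µM; nearly all actives have a fitted effect of over 50% in size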)
How it was run: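 Counter-screen wells were identical to the reporter wells. Cells were plated at 1,500 per well and dosed for 5 hr, then read for luminescence 30 min after CellTiter-Glo addition.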

[7] = qHTS assay to identify small molecule agonists of the AP-1 signaling pathway - cell viability counter screen (AID 1159525; calls by dose curve; further: nearly all actives have a fitted effect of over 55% in size; further: potency means the concentration at half of the fitted maximal effect)
How it was run: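 AP-1-bla ME-180 cells in Opti-MEM with 0.5% dialyzed FBS, compound exposure 5 h at 37 C in 15-point titration. Viability read in the same wells as ATP content by CellTiter-Glo luminescence, normalised to tetra-n-octylammonium bromide and DMSO controls.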

[8] = qHTS assay to identify small molecule agonists of the AP-1 signaling pathway (AID 1159526; calls by dose curve)
[9] = qHTS assay to identify small molecule agonists of the RXR signaling pathway - cell viability counter screen (AID 1159529); further: nearly all actives have a fitted effect of over 50% in size; further: potency means the concentration at half of the fitted maximal effect
How it was run: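 In this parallel viability measure, GeneBLAzer RXR-alpha HEK 293T cells (2% charcoal-stripped FBS) were given a 5 hr preincubation, treated with compounds 16 hr at 37 C, and read by CellTiter-Glo luminescence.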

[10] = qHTS assay to identify small molecule antagonists of the retinoid acid receptor (RAR) signaling pathway - cell viability counter screen (AID 1159551); further: nearly all actives have a fitted effect of over 35% in size
How it was run: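 Following overnight attachment, C3RL4 reporter cells received DMSO-dissolved compounds and then retinol (1 uM final). Six hours later at 37 C, ATP content was measured by CellTiter-Glo luminescence.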

[11] = qHTS assay to identify small molecule antagonists of the retinoic acid receptor (RAR) signaling pathway (AID 1159552; further: nearly all actives have a fitted effect of over 50% in size; further: potency means the concentration at half of the fitted maximal effect)
How it was run: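 C3RL4 RARE-luc cells, overnight plating; retinol 1 uM final added right after compound; 6 hr 37 C; luciferase read at 30 min RT.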

[12] = qHTS assay to identify small molecule agonists of the retinoic acid receptor (RAR) signaling pathway (AID 1159553)
How it was run: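 Cell line C3RL4, RARE luciferase reporter. Treatment: compounds in DMSO, 6 hr, 37 C, 5% CO2, after overnight plating. Detection: luminescence, 30 min RT after reagent.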

[13] = qHTS assay to identify small molecule antagonists of the estrogen related receptor (ERR) signaling pathway - cell viability counter screen (AID 1224818);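 further: series mostly up to about 46 µM; viability measured after 17.5 h of compound exposure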
How it was run: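 Here, ERR cells are plated at 2,000 cells per well, allowed 6 h to attach, and treated with compounds in DMSO for 17.5 h at 37 C. CellTiter-Fluor is then added and fluorescence read after 30 min.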

[14] = qHTS assay to identify small molecule antagonists of the estrogen related receptor signaling pathway with the pleiotropic PPARgamma coactivator (PGC) cell viability counter screen (AID 1224822;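 further: series mostly up to about 46 µM; viability read after 17.5 h compound exposure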)
How it was run: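 qHTS format, DMSO compound stocks pin-transferred onto PGC/ERR cells 6 h after plating; 17.5 h exposure at 37 C, then CellTiter-Fluor fluorescence.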

[15] = qHTS assay to identify small molecule antagonists of the estrogen related receptor (ERR) signaling pathway from Tox21 library - cell viability counter screen (AID 1224834); further: nearly all actives have a fitted effect of over 30% in size; further: potency means the concentration at half of the fitted maximal effect
How it was run: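 Viability readout (CellTiter-Fluor fluorescence, 30 min at 37 C) multiplexed with the ERR assay; cells treated 17.5 h at 37 C with compounds delivered in DMSO.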

[16] = target: Luciferin 4-monooxygenase (Photinus pyralis) (UniProt P08659); experiment: qHTS assay to identify small molecule inhibitors of firefly luciferase (AID 1224835); further: nearly all actives have a fitted effect of over 25% in size; further: potency means the concentration at half of the fitted maximal effect
Chain of Luciferin 4-monooxygenase (Photinus pyralis) (P08659 whole entry, looked up): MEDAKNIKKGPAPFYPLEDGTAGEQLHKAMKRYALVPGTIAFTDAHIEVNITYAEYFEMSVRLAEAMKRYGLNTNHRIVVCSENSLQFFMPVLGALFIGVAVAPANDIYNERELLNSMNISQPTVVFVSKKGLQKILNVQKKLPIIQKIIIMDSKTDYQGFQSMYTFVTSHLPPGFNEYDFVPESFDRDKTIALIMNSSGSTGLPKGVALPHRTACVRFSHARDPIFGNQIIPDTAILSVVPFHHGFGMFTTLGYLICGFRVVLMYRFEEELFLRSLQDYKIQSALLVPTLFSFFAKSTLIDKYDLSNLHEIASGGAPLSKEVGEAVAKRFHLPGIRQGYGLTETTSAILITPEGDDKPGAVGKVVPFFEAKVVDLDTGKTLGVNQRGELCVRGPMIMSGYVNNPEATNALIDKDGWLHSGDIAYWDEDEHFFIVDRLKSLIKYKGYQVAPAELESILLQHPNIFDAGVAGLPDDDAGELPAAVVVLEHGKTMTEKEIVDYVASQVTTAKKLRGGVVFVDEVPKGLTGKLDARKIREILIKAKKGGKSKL
How it was run: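 Biochemical qHTS: compounds run as interplate titrations against purified firefly enzyme, with D-luciferin and ATP each at its KM concentration. Light output recorded by CCD imaging.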

[17] = qHTS assay to identify small molecule agonists of the constitutive androstane receptor (CAR) signaling pathway - cell viability counter screen (AID 1224836); further: series mostly up to about 92 µM; nearly all actives have a fitted effect of over 45% in size
How it was run: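 Using CellTiter-Fluor, viability of HepG2 cells harbouring hCAR and CYP2B6-2.2kb was measured following 23 h incubation with a 15-concentration compound series plus PK11195 (0.75 uM final).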

[18] = qHTS assay to identify small molecule antagonists of the retinoid-related orphan receptor gamma (ROR-gamma) signaling pathway - cell viability counter screen (AID 1159520); further: nearly all actives have a fitted effect of over 50% in size; further: potency means the concentration at half of the fitted maximal effect
How it was run: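 Tet-on ROR gamma CHO cells were given compounds for 2 hr, then doxycycline hyclate at 1 uM final, and incubated 16 hr at 37 C. Viability was measured as ATP content by CellTiter-Glo luminescence.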

[19] = target: Nuclear receptor ROR-gamma (Homo sapiens) (UniProt P51449); experiment: qHTS assay to identify small molecule antagonists of the retinoid-related orphan receptor gamma (ROR-gamma) signaling pathway (AID 1159521; further: nearly all actives have a fitted effect of over 50% in size; further: potency means the concentration at half of the fitted maximal effect)
How it was run: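 Decreased RORE-driven luciferase luminescence indicates antagonism. Tet-on RORγ CHO cells received compound, then 1 uM final doxycycline 2 h later; signal read after 16 h incubation.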

[20] = target: Retinoic acid receptor RXR-alpha (Homo sapiens) (UniProt P19793); experiment: qHTS assay to identify small molecule agonists of the RXR signaling pathway (AID 1159527; calls by dose curve; further: nearly all actives have a fitted effect of over 35% in size)
Chain of Retinoic acid receptor RXR-alpha (Homo sapiens) (P19793 whole entry, looked up): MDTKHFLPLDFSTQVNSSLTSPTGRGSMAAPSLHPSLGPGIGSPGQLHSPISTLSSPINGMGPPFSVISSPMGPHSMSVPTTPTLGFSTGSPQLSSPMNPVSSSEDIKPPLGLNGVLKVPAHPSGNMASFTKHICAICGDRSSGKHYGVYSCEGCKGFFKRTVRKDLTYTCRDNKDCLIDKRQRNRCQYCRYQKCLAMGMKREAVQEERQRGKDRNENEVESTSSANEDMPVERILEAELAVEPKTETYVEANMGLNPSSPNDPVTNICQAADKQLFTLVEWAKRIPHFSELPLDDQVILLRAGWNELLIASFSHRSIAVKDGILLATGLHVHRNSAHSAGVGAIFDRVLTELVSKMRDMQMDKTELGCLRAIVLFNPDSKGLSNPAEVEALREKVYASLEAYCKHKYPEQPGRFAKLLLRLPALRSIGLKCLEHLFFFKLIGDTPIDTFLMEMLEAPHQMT
How it was run: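 16 hr incubation of compound-treated RXR-alpha-UAS-bla HEK 293T cells (2% charcoal-stripped FBS, 37 C) preceded a 2 hr room-temperature LiveBLAzer FRET substrate step and blue/green fluorescence measurement.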

Measured: Potency

COc1cc(Cc2cnc(N)nc2N)cc(OC)c1OC
not listed: [18] | [19] | [20]
inactive: all other assays above

C[C@H]1C[C@H]2[C@@H]3CCC4=CC(=O)C=C[C@]4(C)[C@@]3(F)[C@@H](O)C[C@]2(C)[C@@]1(O)C(=O)CO
not listed: [1] | [2] | [5] | [11] | [12] | [13] | [14] | [16]
inactive: all other assays above

CCC(O)OCCCOC (configuration not stated)
not listed: [2] | [5] | [11] | [12] | [13] | [14]
inactive: all other assays above

CC(=O)Nc1cccc(O)c1
not listed: [2] | [5] | [13] | [14] | [19] | [20]
inactive: all other assays above

CCCCOC(=O)COc1ccc(Cl)cc1Cl
19.5 µM (active) and inactive: [19]
active: [16] 9.05 µM and 10 µM
not listed: [5] | [13] | [14] | [20]
inactive: all other assays above

CC(=O)Nc1ccccc1
not listed: [2] | [13] | [14] | [18] | [19]
inactive: all other assays above

CC(=O)c1ccccc1
not listed: [11] | [12] | [13] | [14] | [18] | [19]
inactive: all other assays above

CCCCCCCCCCCCc1ccccc1
not listed: [2] | [5] | [13] | [14] | [20]
inactive: all other assays above

C#C[C@]1(O)CC[C@H]2[C@@H]3CCC4=CC(=O)CC[C@@H]4[C@H]3CC[C@@]21C
active: [19] 30.6 µM | [11] 27.3 µM and 11.9 µM
not listed: [2] | [5] | [13] | [14] | [18] | [20]
inactive: all other assays above

CCCCCCCCC/C=C/CC1CC(=O)OC1=O (configuration not stated)
inactive: [1] | [3] | [4] | [6] | [7] | [8] | [9] | [10] | [15] | [17]
active: [16] 71.3 µM

OCCOCCN1CCN(C2=Nc3ccccc3Sc3ccccc32)CC1
not listed: [13] | [14] | [16] | [18] | [19] | [20]
inactive: all other assays above

O=C(CC(C(=O)OC1CCCCC1)S(=O)(=O)O)OC1CCCCC1 (configuration not stated)
inactive and 53.8 µM (active): [18]
not listed: [2] | [5] | [13] | [14] | [20]
inactive: all other assays above

Fc1ccc(Br)cc1
not listed: [2] | [3] | [13] | [14]
inactive: all other assays above

Cc1cccnc1
not listed: [5] | [11] | [12] | [13] | [14] | [18]
inactive: all other assays above

CC[C@H](C)C(=O)O[C@H]1C[C@@H](C)C=C2C=C[C@H](C)[C@H](CC[C@@H]3C[C@@H](O)CC(=O)O3)[C@H]21
inactive: [1] | [3] | [4] | [6] | [8] | [10] | [16] | [17]
55.7 µM (active) and inactive: [7]
69.6 µM (active) and inactive: [15]
active: [18] 27.7 µM | [19] 982 nM and 1.21 µM | [9] 8.83 µM

CCCCCCOCCO
not listed: [5] | [13] | [14] | [18] | [19]
inactive: all other assays above

COS(C)(=O)=O
not listed: [5] | [11] | [12] | [13] | [14] | [20]
inactive: all other assays above

OCCOCCOCCO
not listed: [5] | [11] | [12] | [13] | [14] | [20]
inactive: all other assays above
